# Hit rate of the full screen: of about 400,000 compounds, about 2,100 (0.53%) were called active. Roughly 14% stayed inconclusive and do not appear here. The sample holds actives, similar compounds and a random draw of the others, so the mix is not that of the screen. How the calls were made is not given here.
# Molecular target: Ataxin-2 (Homo sapiens) (UniProt Q99700)
# Assay: qHTS for Inhibitors of ATXN expression.
# Assay type: functional
# Sequence of Ataxin-2 (Homo sapiens) (Q99700 whole entry): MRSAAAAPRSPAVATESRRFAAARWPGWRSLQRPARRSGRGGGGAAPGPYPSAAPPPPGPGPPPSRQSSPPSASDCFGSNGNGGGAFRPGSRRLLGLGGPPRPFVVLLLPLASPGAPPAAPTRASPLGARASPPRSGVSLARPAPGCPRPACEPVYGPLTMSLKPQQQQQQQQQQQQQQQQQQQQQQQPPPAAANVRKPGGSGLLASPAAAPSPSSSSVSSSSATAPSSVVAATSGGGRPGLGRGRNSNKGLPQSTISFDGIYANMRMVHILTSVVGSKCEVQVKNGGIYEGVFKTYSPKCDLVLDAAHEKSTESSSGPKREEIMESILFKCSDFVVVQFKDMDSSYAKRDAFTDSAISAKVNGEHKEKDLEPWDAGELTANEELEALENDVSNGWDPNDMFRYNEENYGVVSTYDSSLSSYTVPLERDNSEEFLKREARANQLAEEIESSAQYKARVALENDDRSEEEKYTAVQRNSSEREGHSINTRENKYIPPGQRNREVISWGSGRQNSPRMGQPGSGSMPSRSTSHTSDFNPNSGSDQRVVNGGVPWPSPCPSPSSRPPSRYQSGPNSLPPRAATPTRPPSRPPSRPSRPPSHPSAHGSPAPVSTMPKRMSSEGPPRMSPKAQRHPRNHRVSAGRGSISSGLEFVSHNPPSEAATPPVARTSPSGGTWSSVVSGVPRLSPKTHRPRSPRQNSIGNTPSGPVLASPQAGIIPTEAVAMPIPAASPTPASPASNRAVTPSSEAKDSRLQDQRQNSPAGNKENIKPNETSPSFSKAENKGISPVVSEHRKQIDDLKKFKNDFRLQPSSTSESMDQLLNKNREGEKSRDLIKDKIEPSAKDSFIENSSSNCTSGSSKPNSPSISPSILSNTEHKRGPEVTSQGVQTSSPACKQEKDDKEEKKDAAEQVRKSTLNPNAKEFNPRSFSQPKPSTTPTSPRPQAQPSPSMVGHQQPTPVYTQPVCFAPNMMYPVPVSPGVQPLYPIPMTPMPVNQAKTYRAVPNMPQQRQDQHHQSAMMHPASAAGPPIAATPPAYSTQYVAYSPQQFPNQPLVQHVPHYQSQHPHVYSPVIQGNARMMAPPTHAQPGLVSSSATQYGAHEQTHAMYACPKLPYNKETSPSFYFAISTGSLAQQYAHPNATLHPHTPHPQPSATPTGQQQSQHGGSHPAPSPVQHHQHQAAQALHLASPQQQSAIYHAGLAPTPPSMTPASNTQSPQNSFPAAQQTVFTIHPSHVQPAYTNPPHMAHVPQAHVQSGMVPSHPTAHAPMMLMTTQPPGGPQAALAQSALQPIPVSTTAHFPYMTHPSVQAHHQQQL
row,SMILES,Potency
1,O=C(NCCC1=CCCCC1)C1CCC(CNc2nc(S)nc3ccccc23)CC1 (stereo unspecified),23.8 µM (active)
2,COc1ccc(-c2c(C)c3ccc(O)c(CN4CCOCC4)c3oc2=O)cc1OC,inactive
3,CCOC(=O)c1ccc(N2CCOCC2)c(NC(=O)c2ccc3c(c2)OCO3)c1,inactive
4,Cc1cc(NC2CCCCC2)n2c(n1)nc1ccccc12,inactive
5,Cc1ccccc1Cn1c(CN2CCC(C(=O)NCc3cccnc3)CC2)cc2ccccc21,31.6 µM (active)
6,CC(C)OC(=O)CC(=O)CSc1nc2c(c(-c3cccs3)c1C#N)CCC2,inactive
7,Cc1cccc(N(C(=O)c2nsc(Cl)c2Cl)C(C(=O)NC2CCCC2)c2ccc(O)cc2)c1C (stereo unspecified),17.8 µM (active)
8,CCCc1cc(NC(=O)COC(=O)c2nccnc2N)n(-c2ccccc2)n1,inactive
9,CCn1nc([N+](=O)[O-])c(C(C#N)c2nc3cc(C(F)(F)F)ccc3s2)c(Cl)c1=O (stereo unspecified),28.2 µM (active)
10,O=S(=O)(NN=C(NS(=O)(=O)c1ccccc1)c1ccccc1)c1ccccc1,inactive
11,COc1ccc(C[C@H]2CN3C(=NC[C@@H]3C(C)C)N2CCNC(=O)c2ccc(C)c(Br)c2)cc1,20 µM (active)
12,CCOc1ccccc1CNC(=O)C1CCN(c2nnc(C)c3c(C)n(-c4ccc(C)cc4)nc23)CC1,35.5 µM (active)
13,Cc1ccc(N2C(=O)/C(=C/Nn3cnnc3)c3ccccc3C2=O)cc1,inactive
14,CCC/C=N/Nc1nc2ccccc2s1,inactive
15,O=C(CCS(=O)(=O)c1ccccc1)N(CCCN1CCOCC1)c1nc2c(F)cccc2s1,31.6 µM (active)
16,CN(CC(=O)Nc1ccccc1Sc1ccccc1)C1CCCCC1,inactive
17,Nc1ccc(Br)c2cccnc12,inactive
18,COc1ccc(-c2cc3c(=O)n(CC(=O)NCc4ccc(Cl)cc4)ncn3n2)cc1,inactive
19,COc1ccc(OC)c(/C=C2/Sc3ccccc3C2=O)c1,inactive
20,Cc1cccc(NC(=O)CSc2nc3ccccc3c3nc(CCn4cncc4C)nn23)c1,31.6 µM (active)
21,Cc1oc(CC(C)C)cc1C(=O)NCCCC(=O)O,inactive
22,COc1c(CC=C(C)C)cc(C2CC(=O)c3c(O)cc(O)cc3O2)cc1CC=C(C)C (stereo unspecified),39.8 µM (active)
23,CN1CCc2c(sc3c2C(=O)NC(c2ccc(-c4cccc(Cl)c4)o2)N3)C1 (stereo unspecified),inactive
24,O=C(CSc1ncccn1)N1CCc2ccccc2C1,inactive
25,CCC(=O)Oc1ccc2c(C)c(Cl)c(=O)oc2c1,inactive
26,CCOc1ccccc1NC(=O)COC(=O)C(Cc1ccccc1)NC(=O)c1ccco1 (stereo unspecified),inactive

row,SMILES,Potency
1,CCOc1ccccc1C(=O)NC(C(=O)NCc1ccc(F)cc1)C(C)C (stereo unspecified),inactive
2,CCCCn1c(=O)[nH]c2nc3cc(N)ccc3nc2c1=O,inactive
3,CC(C)C(=O)NC(Nc1cc(C(F)(F)F)ccc1Cl)C(Cl)(Cl)Cl (stereo unspecified),inactive
4,C/C(=N\NC(=O)C1COc2ccccc2O1)c1ccc(N2CCOCC2)cc1 (stereo unspecified),inactive
5,O=C(NCc1nnc(S)n1-c1cccc(C(F)(F)F)c1)c1ccc(S(=O)(=O)N2CCCCC2)cc1,inactive
6,COc1ccc(CN(C(=O)COc2ccc(C)c(C)c2)C2CCS(=O)(=O)C2)cc1OC (stereo unspecified),inactive
7,O=C(CC1N=C2c3ccccc3N=C(SCC(=O)Nc3cccc(C(F)(F)F)c3)N2C1=O)NCc1cccs1 (stereo unspecified),39.8 µM (active)
8,CC(=O)c1sc(NC(=O)CN2C(=O)C3CCCCC3C2=O)nc1-c1ccccc1 (stereo unspecified),inactive
9,COCc1c(C(=O)N/N=C/c2c[nH]c3ccccc23)nnn1-c1nonc1N,inactive
10,COc1cc(CNCCN2CCOCC2)ccc1OCc1ccc(Cl)cc1Cl,25.1 µM (active)
11,Cc1ccc(-c2nnc(Nc3cccc(O)c3)c3ccccc23)cc1S(=O)(=O)NCC1CCCO1 (stereo unspecified),39.8 µM (active)
12,Cc1ccccc1NC(=O)c1cc(S(=O)(=O)N2CCCCC2)ccc1N1CCOCC1,inactive
13,O=C(CCl)Nc1cccc(S(=O)(=O)NC2=NCCCCC2)c1,11.2 µM (active)
14,CC(C)CN(C(=O)CN1CCCCCC1)c1c(N)n(CC(C)C)c(=O)[nH]c1=O,inactive
15,C/C(=N\N1C(=O)c2ccccc2NC1c1ccco1)c1ccccc1O (stereo unspecified),2 µM (active)
16,O=C(C[C@H]1C[C@H](C(=O)N2CCOCC2)[C@@]2(CCC3CCCC3)c3[nH]c4ccc(Cl)cc4c3CCN2C1=O)NCCCn1ccnc1,28.2 µM (active)
17,CCOc1ccc2nc(NCCNC(=O)CC)c(C#N)cc2c1,inactive
18,CCCCn1c(OC(=S)N(CC)CC)cc(C)nc1=S,35.5 µM (active)
19,Cc1ccc(C)c(Nc2nc3nonc3nc2Nc2cccc(C)c2C)c1,10 µM (active)
20,CCC(C)[C@H](N)C(=O)NC[C@H]1CC[C@H](C(=O)N[C@@H](Cc2ccccc2)C(=O)O)CC1 (stereo partly specified),inactive
21,CCN=C(S)NCc1ccc2[nH]c(C)cc2c1,inactive
22,C[n+]1c(-c2ccccc2)cc2c(=Cc3ccccc3)c3ccccc3n21,23.8 µM (active)
23,COc1ccc(-c2cnc(C(N)=O)c(O)n2)cc1,inactive
24,COc1cc(/C=C/C(=O)c2ccc3c(c2)OCO3)cc(Cl)c1O,inactive
25,CN(Cc1ccccc1)C(=O)c1ccc(CSc2nc3cccnc3n2Cc2ccccc2F)cc1,20 µM (active)
26,O=C(COc1ccc(Cl)cc1)NNC(=O)CSc1nncs1,inactive

row,SMILES,Potency
1,O=C(O)c1ccc(Nc2nc(-c3ccccc3)c3ccccc3n2)cc1,inactive
2,O=S(=O)(NCc1ccccc1)c1ccc(S(=O)(=O)N2CCCC2)cc1,inactive
3,O=C(O)c1ccc(S(=O)(=O)N2CCC(NC(=O)C3CCCCC3)CC2)cc1,inactive
4,CCOC(=O)C1=C(Nc2ccccc2)S/C(=C\c2ccc(OCC(=O)O)c(OCC)c2)C1=O,inactive
5,COc1ccc(-c2nn(-c3ccccc3)cc2/C=N/Nc2ccc3ccccc3n2)cc1OC,inactive
6,CC(C)(C=O)C1=CC(=O)c2ccccc2C1=O,10 µM (active)
7,COc1ccc(/C=C2\CCC/C(=C\C=N\N(C)C)C2=O)cc1,11.2 µM (active)
8,CCCn1c(CNC(=O)c2cccs2)nc2ccccc21,inactive
9,CC(C)c1cc(C(=O)N/N=C/C(Br)=C/c2ccccc2)[nH]n1,31.6 µM (active)
10,Clc1ccc(-n2c(-c3cccc(Br)c3)nc3nc4ccccc4nc32)cc1,inactive
11,CCCc1cc(=O)oc2c3c(ccc12)OCN(Cc1ccccc1OC)C3,inactive
12,COC(=O)c1ccc(NC(=O)c2cccc(C)c2)cc1,inactive
13,COc1ccc(-c2noc(CSc3nnc(Cc4ccccc4)n3-c3cccc(C)c3)n2)cc1,39.8 µM (active)
14,O=C(C1CCN(S(=O)(=O)c2c(Cl)cccc2Cl)CC1)N1CCCCCCC1,inactive
15,COc1cc(/C=C(\C#N)c2nc3ccccc3[nH]2)ccc1OCc1ccc(F)cc1,inactive
16,CC(C)Cc1ccc(C(C)CC2=CCC(CN(C)C)C2=O)cc1 (stereo unspecified),22.4 µM (active)
17,CCc1ccc(OCCSc2nc3ccccc3n2CCC(=O)O)cc1,inactive
18,COc1cc(/C=C2/C(=O)c3cccc([N+](=O)[O-])c3C2=O)c(Br)cc1O,22.4 µM (active)
19,O=C1OCCN1C(=O)[C@H]1[C@H](c2ccc(F)cc2)C(c2cccc(Cl)c2)=NN1c1ccc(Br)cc1,inactive
20,O=C(COC(=O)Cc1ccsc1)NNC(=O)c1ccccc1,inactive
21,O=C(CN(C(=O)CCC(=O)Nc1nccs1)c1ccccc1F)NCc1ccc(F)cc1,inactive
22,Cc1ccc(/C=N/N2CCCCC2)o1,inactive
23,O=Cc1cn(CC(=O)N2CCc3ccccc32)c2ccccc12,inactive
24,CC1=C(C(=O)NCCCOC(C)C)C2(CCC(C)CC2)OC1=O (stereo unspecified),inactive
25,c1ccc(C2=NN(c3ccccc3)C(c3ccco3)C2)cc1 (stereo unspecified),inactive
26,Fc1cccc(Cl)c1CNc1ccc(N2CCCC2)cc1,inactive

row,SMILES,Potency
1,COc1ccc(C2CC(c3ccccc3C(F)(F)F)=NN2c2ccc(S(N)(=O)=O)cc2)cc1 (stereo unspecified),inactive
2,c1cnn2c(-c3ccc4c(c3)CCO4)cnc2c1,inactive
3,CC(C)C[C@H]1COc2cccc(N3CCN(Cc4ccccc4F)CC3)c2S(=O)(=O)N1,12.6 µM (active)
4,COC(=O)C1=CN(Cc2cccs2)C=C(C(=O)OC)C1c1cccc(O)c1,inactive
5,Cc1nc(NC(=O)CSc2nnc(C3CC3)n2C)sc1C,inactive
6,NC(=S)N/N=C/c1c[nH]c2ccc(OCc3ccccc3)cc12,12.6 µM (active)
7,CCCOc1ccc(C2c3c(-c4ccccc4O)n[nH]c3C(=O)N2Cc2cccnc2)cc1 (stereo unspecified),35.5 µM (active)
8,Cc1ccc(NC2=C(C(=O)Nc3c(C)cc(C)cc3C)C(=N)C(C(=O)Nc3ccc(OC(F)(F)F)cc3)S2)cc1 (stereo unspecified),18.9 µM (active)
9,Cc1ccc(C)c(NC(=O)CCNS(=O)(=O)c2ccc3nc(O)oc3c2)c1,inactive
10,NC(=O)C1=CC2C3C=CC2(O)C(=O)OC3O1 (stereo unspecified),16.8 µM (active)
11,COc1ccccc1/C=N/OC(=O)c1ccc(C)cc1,inactive
12,CCc1cc2c(COC(=O)c3cccc(S(C)(=O)=O)c3)cc(=O)oc2cc1O,inactive
13,CCCNC(=O)c1c(N)n(-c2cccc(OC)c2)c2nc3ccccc3nc12,inactive
14,COc1ccccc1NC(=O)C1=C(C)Nc2nc(SCc3ccccc3)nn2C1c1cccc(O)c1 (stereo unspecified),31.6 µM (active)
15,CCOc1ccc(-c2cnc3cccnn23)cc1,inactive
16,CCCC[n+]1c2ccccc2cc2ccccc21,inactive
17,N=c1c(C(=O)NCC2CCCO2)cc2c(=O)n3ccccc3nc2n1Cc1ccc(F)cc1 (stereo unspecified),inactive
18,Cc1ccc2nc(N3CCN(C(=O)CCCC(=O)O)CC3)nc(-c3ccccc3)c2c1,inactive
19,O=C(NCc1ccco1)C1CCC(N2C(=O)C3C4CCC(C4)C3C2=O)CC1 (stereo unspecified),inactive
20,O=C(/C=C/c1ccc(Cl)c([N+](=O)[O-])c1)c1ccc(O)cc1,28.2 µM (active)
21,CN1CCN(c2ccccc2NC(=S)NC(=O)c2cc3ccccc3o2)CC1,39.8 µM (active)
22,COc1ccc(C)cc1NCc1ccc([N+](=O)[O-])cc1,inactive
23,CCOC(=O)N1CCN(S(=O)(=O)c2c(C)nc3scc(C)n3c2=O)CC1,inactive

# — ChEMBL document CHEMBL1201862, “PubChem BioAssay data set” (2004)
